Experiment [1] can be described thus: qHTS of pediatric cancer cell lines to identify multiple opportunities for drug repurposing: Primary screen for BT-37 cells (AID 1347094). Further: potency means the concentration at half of the fitted maximal effect. A digest of the protocol: (§1)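 Viability was measured as metabolically active cells after 48 hours of treatment, read by CellTiter-Glo luminescence. Compounds were tested at multiple final concentrations, giving concentration-response curves.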
In general terms: Quantitative high-throughput screening tests each substance at several concentrations.

The nature of experiment [2]: qHTS of pediatric cancer cell lines to identify multiple opportunities for drug repurposing: Primary screen for NB-EBc1 cells (AID 1347095). Further: potency means the concentration at half of the fitted maximal effect. The essentials: as §1
The nature of experiment [3]: qHTS of pediatric cancer cell lines to identify multiple opportunities for drug repurposing: Primary screen for Saos-2 cells (AID 1347097). Further: nearly all actives have a fitted effect of over 40% in size. Further: potency means the concentration at half of the fitted maximal effect. The essentials:
as §1

The nature of experiment [4]: qHTS of pediatric cancer cell lines to identify multiple opportunities for drug repurposing: Primary screen for SK-N-SH cells (AID 1347098). Further: nearly all actives have a fitted effect of over 65% in size. Further: potency means the concentration at half of the fitted maximal effect. The essentials: (§2)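 Cells (500-1,000/well) rested 5 h, then received compounds for 48 h; metabolically active cells were measured by CellTiter-Glo luminescence. Final concentrations spanned up to 46 µM (MIPE, 11-point) or 0.59 nM-46 µM (NPC, 8-point) in primary screens, 11-point in follow-ups.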

Experiment [5] in a line: qHTS of pediatric cancer cell lines to identify multiple opportunities for drug repurposing: Primary screen for LAN-5 cells (AID 1347100). Further: potency means the concentration at half of the fitted maximal effect. The essentials:
(§3)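 Cells (500-1,000/well) in growth media were settled 5 h at 37 degrees C, then given compounds for 48 h. Viability was read as CellTiter-Glo luminescence. Primary runs used MIPE at 11 points (0.78 nM-46 µM) and NPC at 8 points (0.59 nM-46 µM); follow-ups used 11 points.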

Experiment [6] can be described thus: qHTS of pediatric cancer cell lines to identify multiple opportunities for drug repurposing: Primary screen for BT-12 cells (AID 1347101). Further: nearly all actives have a fitted effect of over 25% in size. Further: potency means the concentration at half of the fitted maximal effect. A digest of the protocol:
as §2

Experiment [7] is described as follows: qHTS of pediatric cancer cell lines to identify multiple opportunities for drug repurposing: Primary screen for Rh18 cells (AID 1347102). Further: nearly all actives have a fitted effect of over 65% in size. Further: potency means the concentration at half of the fitted maximal effect. The essentials:
as §3

A short description of experiment [8]: qHTS of pediatric cancer cell lines to identify multiple opportunities for drug repurposing: Primary screen for OHS-50 cells (AID 1347103). Further: nearly all actives have a fitted effect of over 40% in size. Further: potency means the concentration at half of the fitted maximal effect. The essentials: as §2
Experiment [9] can be described thus: qHTS of pediatric cancer cell lines to identify multiple opportunities for drug repurposing: Primary screen for RD cells (AID 1347104). Further: nearly all actives have a fitted effect of over 55% in size. Further: potency means the concentration at half of the fitted maximal effect. A digest of the protocol:
as §1

A short description of experiment [10]: qHTS of pediatric cancer cell lines to identify multiple opportunities for drug repurposing: Primary screen for MG 63 (6-TG R) cells (AID 1347105). Further: nearly all actives have a fitted effect of over 50% in size. Further: potency means the concentration at half of the fitted maximal effect. The essentials:
as §1

Experiment [11] can be described thus: qHTS of pediatric cancer cell lines to identify multiple opportunities for drug repurposing: Primary screen for control Hh wild type fibroblast cells (AID 1347106).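 Further: series mostly up to about 46 µM; a drop in luminescence marks cytotoxicity and a rise apparent proliferation; nearly all actives have a fitted effect of over 55% in size.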 The essentials:
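Viability after 48 h compound treatment at 37C, 500-1,000 cells/well, read as ATP luminescence with CellTiter-Glo. Primary screens used 11-point (MIPE, 0.78 nM-46 µM) or 8-point (NPC, 0.59 nM-46 µM) final concentrations; follow-up screens used 11-point dilutions.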

The nature of experiment [12]: qHTS of pediatric cancer cell lines to identify multiple opportunities for drug repurposing: Primary screen for Rh30 cells (AID 1347107). Further: nearly all actives have a fitted effect of over 75% in size. Further: potency means the concentration at half of the fitted maximal effect. The essentials: as §3
The nature of experiment [13]: qHTS of pediatric cancer cell lines to identify multiple opportunities for drug repurposing: Primary screen for Rh41 cells (AID 1347108). Further: nearly all actives have a fitted effect of over 70% in size. Further: potency means the concentration at half of the fitted maximal effect. A digest of the protocol: as §1
Experiment [14] is described as follows: qHTS of pediatric cancer cell lines to identify multiple opportunities for drug repurposing: Primary screen for NB1643 cells (AID 1347099). Further: nearly all actives have a fitted effect of over 50% in size. Further: potency means the concentration at half of the fitted maximal effect. The essentials: as §1
Experiment [15] is described as follows: qHTS of pediatric cancer cell lines to identify multiple opportunities for drug repurposing: Confirmatory screen for NB1643 cells (AID 1347109). Further: nearly all actives have a fitted effect of over 45% in size. Further: potency means the concentration at half of the fitted maximal effect. A digest of the protocol: as §3
Experiment [16] can be described thus: qHTS of pediatric cancer cell lines to identify multiple opportunities for drug repurposing: Confirmatory screen for A673 cells (AID 1347110).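 Further: cells exposed to compound for 48 h before the viability read; nearly all actives have a fitted effect of over 65% in size.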 Further: potency means the concentration at half of the fitted maximal effect. The essentials:
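qHTS titration format: primary MIPE 0.78 nM-46 µM (11 pts), NPC 0.59 nM-46 µM; confirmation 11 pts. 48 h, CTG luminescence.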

Experiment [17] is described as follows: qHTS of pediatric cancer cell lines to identify multiple opportunities for drug repurposing: Confirmatory screen for SK-N-MC cells (AID 1347111).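 Further: cells exposed to compound for 48 h before the readout; nearly all actives have a fitted effect of over 70% in size.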 A digest of the protocol: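 Metabolically active cells were quantified by ATP-dependent luminescence (CellTiter-Glo, 15 min at room temperature) following 48 h treatment. Cells had been plated at 500-1,000 per well and settled for 5 h beforehand.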

A short description of experiment [18]: qHTS of pediatric cancer cell lines to identify multiple opportunities for drug repurposing: Confirmatory screen for BT-12 cells (AID 1347112). Further: nearly all actives have a fitted effect of over 55% in size. Further: potency means the concentration at half of the fitted maximal effect. A digest of the protocol: as §3
Experiment [19] is described as follows: qHTS of pediatric cancer cell lines to identify multiple opportunities for drug repurposing: Confirmatory screen for LAN-5 cells (AID 1347113). Further: nearly all actives have a fitted effect of over 65% in size. Further: potency means the concentration at half of the fitted maximal effect. The essentials: as §3

Records with an inconclusive call do not appear. Active and inactive are the calls of the source. The call rests on the fitted dose curve; in most records, active means well fitted curve in the direction sought with a large enough effect; inconclusive means small, poorly fitted or top-dose-only effect, or another doubt; inactive means no such curve, though single readings can be large; an effect the other way counts as inactive or inconclusive.

For the compound `C[C@H]1[C@H](NC(=O)C(=NOC(C)(C)C(=O)O)c2csc(N)n2)C(=O)N1S(=O)(=O)O`, the Potency result in experiment [1], in experiment [2], in [3], in experiment [4], in experiment [5] and in experiment [6] was “inactive” each time. In addition, the Potency result in experiment [7], in experiment [8], in experiment [9], in [10], in experiment [11] and in experiment [12] was “inactive” throughout. For the same compound, in [13], the Potency result is “inactive”.

With `CCC(=O)NC[C@H](Cc1ccc(OCCc2nc(-c3ccccc3)oc2C)cc1)NC(C)=CC(=O)c1ccc(C(F)(F)F)cc1`, the Potency was 3.06 µM (active) in [1]; 0.743 µM (active) in experiment [2]; 16.6 µM (active) in experiment [3]; 13.2 µM (active) in experiment [14]; 3.32 µM (active) in [5]; 12.2 µM (active) in experiment [8]. Moreover, the Potency result in experiment [7] and in experiment [11] was “inactive” in each case.

`O=C(O)Cc1cccc2ccccc12`: the Potency entry in [1], in experiment [2], in experiment [3], in experiment [4], in experiment [14] and in [6] was “inactive” each time. The Potency result in [7], in experiment [8], in experiment [9], in experiment [11], in [12] and in [13] was “inactive” throughout.

As for `CC1(C)O[C@H]2C[C@@H]3[C@H]4CCC5=CC(=O)C=C[C@]5(C)[C@@]4(F)[C@@H](O)C[C@]3(C)[C@]2(C(=O)CO)O1`, the figures for the Potency in experiment [1], in experiment [2] and in [5] were 13.7 µM (active), 2.35 µM (active) and 7.43 µM (active), respectively. In addition, the Potency result in experiment [3], in [4], in [7], in experiment [9], in experiment [10] and in experiment [11] was “inactive” throughout. Moreover, the Potency entry in experiment [12], in [13], in experiment [15], in experiment [16], in [17] and in experiment [18] was “inactive” throughout. Also, the Potency entry in experiment [19] was “inactive”.

Consider `COc1ccc(-c2nc(N3CCOCC3)c3sc(CN(C)c4ncc(C(=O)NO)cn4)cc3n2)cn1`, for which the Potency in experiment [1] is 0.0069 µM (active); in [2], 0.001 µM (active); in experiment [3], 0.0066 µM (active); in [4], 0.0341 µM (active); in experiment [14], 0.001 µM (active); in experiment [5], 0.001 µM (active). Also, the Potency in experiment [6] is 0.0086 µM (active); in experiment [7] it was 0.001 µM (active); in [8], 0.0011 µM (active); in [9] it was 0.0166 µM (active); in experiment [10], 0.0296 µM (active); in experiment [12], 0.209 µM (active). Moreover, the Potency is 0.0296 µM (active) in [13]; 0.928 µM (active) in experiment [15]; 1.65 µM (active) in experiment [16]; 1.85 µM (active) in experiment [18]; 0.465 µM (active) in [19]. Moreover, the Potency result in experiment [11] was “inactive”.

In the case of `CCN(CC)CCNC(=O)c1ccc(N)cc1`, the Potency entry in experiment [1], in experiment [2], in [3], in [4], in experiment [14] and in experiment [5] was “inactive” throughout. Moreover, the Potency entry in [6], in experiment [7], in experiment [8], in [9], in [10] and in [11] was “inactive” each time. Also, the Potency entry in experiment [12] was “inactive”.

These data come from PubChem BioAssay (NCATS).
